Measured values reported in PubChem BioAssay.
Active and inactive are the calls of the source. Unless noted, how the calls were made is not given here.

Tests used:
[1] = system: XIP peptide (Xip251-270) binding; assay: XIP fragment 251-270 binding compounds – biochemical, small-molecule microarray, fluorescence 635/667 nm, 0.1 µg/mL protein, primary screen (AID 1182); details: fluorescent protein binding, 635 nm, higher = more signal, called active from +8 up or from −8 down
XIP peptide (Xip251-270) = assay: compounds binding XIP fragment 251-270 – biochemical, small-molecule microarray, fluorescence 635/667 nm, 0.5 µg/mL protein, primary screen (AID 1183); details: fluorescence 635 nm, higher = more signal
[2] = blood-stage malaria parasite viability loss – strain 3D7, DAPI fluorescence, 100 nL, primary screen (AID 1184);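 further: parasites grown inside human red blood cells in medium with human serum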; details: P. falciparum 3D7 growth, 3 d, higher = more signal
[3] = target: Homeobox protein Hox-A13 (Mus musculus) (UniProt Q62424); assay: disruptors of Hoxa13 oligonucleotide interaction – biochemical, fluorescence polarization, labeled oligonucleotide, primary screen (AID 1185); details: Hoxa13:DNA binding, 15 min, higher = more signal, called active from +8 up or from −8 down
[4] = blockers of DNA damage checkpoint Chk1 activation – imaging, HeLa, hydroxyurea, phospho-Chk1 antibody, percent positive cells, primary screen (AID 1186); details: hydroxyurea-induced phospho-Chk1 immunofluorescence imaging, higher = more signal
[5] = blockers of DNA damage checkpoint Chk1 activation – imaging, HeLa, hydroxyurea, phospho-Chk1 nuclear intensity, primary screen (AID 1187); details: hydroxyurea-induced phospho-Chk1 immunofluorescence imaging, higher = more signal

Sequence of Homeobox protein Hox-A13 (Mus musculus) (Q62424 whole entry, looked up): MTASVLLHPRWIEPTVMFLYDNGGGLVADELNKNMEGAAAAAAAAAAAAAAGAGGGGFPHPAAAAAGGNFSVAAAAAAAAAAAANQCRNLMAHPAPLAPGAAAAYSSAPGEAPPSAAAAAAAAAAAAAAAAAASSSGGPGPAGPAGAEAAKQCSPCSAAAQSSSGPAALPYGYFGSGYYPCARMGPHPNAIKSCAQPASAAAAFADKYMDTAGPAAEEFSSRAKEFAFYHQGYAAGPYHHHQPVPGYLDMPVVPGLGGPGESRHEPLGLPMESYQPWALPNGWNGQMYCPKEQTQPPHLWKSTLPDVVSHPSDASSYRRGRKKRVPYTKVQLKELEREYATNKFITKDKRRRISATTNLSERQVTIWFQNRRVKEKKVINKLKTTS

Compound | composite z-score [1] | composite z-score (XIP peptide (Xip251-270)) | z-score [2] | z-score [3] | z-score [4] | z-score [5]
Cc1ccccc1C(O)C1C=CC2C(=O)N(c3ccccc3)C(=O)C2N1Nc1ccc(C#N)cc1 (stereo unspecified) | 3.08 (inactive) | 0.761 | -0.494 | -0.699 (inactive) | -0.873 (inactive) | -0.982 (inactive)
C=CCNC(=O)[C@@H]1[C@H]2C(=O)O[C@H](c3ccccc3)[C@H](c3ccccc3)N2[C@H](c2ccc(OCCO)cc2)[C@@]12C(=O)N(C(=O)OCCOC)c1ccc(C#CC3(O)CCCCCC3)cc12 | 0.87 (inactive) | 0.675 | -2.33 | 2.65 (inactive) | -0.0211 (inactive) | 0.0364 (inactive)
CC(C)[Si](OCC[C@H]1O[C@]2(C(=O)N(Cc3ccccc3)c3ccccc32)[C@@H](C)[C@@H]1[Si](C)(C)O)(C(C)C)C(C)C | -0.177 (inactive) | 0.457 | -1.94 | -0.292 (inactive) | -0.558 (inactive) | -0.322 (inactive)
CC(C)CNC(=O)[C@@]1(C)c2ccccc2C(=O)N(Cc2ccc(OC(F)(F)F)cc2)[C@H]1c1ccc(CO)cc1 | -0.332 (inactive) | -1.4 | -1.12 | -2.24 (inactive) | -0.273 (inactive) | -0.177 (inactive)
O=C1C2C=CC(C(O)C(c3ccccc3)c3ccccc3)N(Nc3ccc([N+](=O)[O-])cc3)C2C(=O)N1c1ccccc1 (stereo unspecified) | -0.0268 (inactive) | 0.747 | 0.535 | -1.88 (inactive) | 0.349 (inactive) | 0.0443 (inactive)
COCCOC(=O)N1C(=O)[C@@]2(c3cc(C#CCNC(N)=O)ccc31)[C@H](c1ccc(OCCO)cc1)N1[C@H](c3ccccc3)[C@H](c3ccccc3)OC(=O)[C@H]1[C@@H]2C(=O)Nc1nc2ccccc2s1 | 0.329 (inactive) | -0.444 | -1.08 | 0.967 (inactive) | 0.0818 (inactive) | 0.238 (inactive)
CCc1cccc(NC(=O)O[C@H]2[C@H](OC(=O)Nc3ccccc3)[C@@H](OC(=O)Nc3ccccc3)[C@@H](OC)O[C@@H]2CO)c1 | 0.652 (inactive) | 0.886 | -2.16 | -5.07 (inactive) | -0.235 (inactive) | -0.0949 (inactive)
C=CCC1=C[C@H]2[C@H]([C@@H]3C=C[C@]2(CC=C)C(=O)[C@]32CO2)[C@@]2(CO2)C1=O | 1.7 (inactive) | -0.489 | -0.0419 | -1.29 (inactive) | -0.556 (inactive) | -0.606 (inactive)
CC(C)C[C@@H]1NC(=O)[C@H](CC(C)C)NC(=O)[C@@]23C(=O)N[C@@H](Cc4ccccc4)C2[C@H](C)[C@@]2(C)O[C@H]2C3/C=C/CC/C=C/CNC1=O (stereo partly specified) | -0.404 (inactive) | 0.674 | -1.52 | -6.55 (inactive) | -0.218 (inactive) | -0.0919 (inactive)
Cc1ccc(S(=O)(=O)c2cc3oc2CC[C@@H](CO)NC(=O)N(C)Cc2cn(nn2)C[C@H](Cc2ccccc2)NC3=O)cc1 | -0.126 (inactive) | -0.612 | -0.746 | -4.42 (inactive) | -0.131 (inactive) | -0.0334 (inactive)
O=C1C2C=CC(C(O)C#Cc3ccccc3)N(Nc3ccccc3)C2C(=O)N1c1ccccc1 (stereo unspecified) | -0.115 (inactive) | 0.176 | 0.801 | -4.05 (inactive) | -0.0484 (inactive) | -0.217 (inactive)
COCCOC(=O)N1C(=O)[C@@]2(c3cc(C#CC4=CCCCC4)ccc31)[C@H](C(=O)NC[C@H](O)c1ccccc1)[C@H]1C(=O)O[C@H](c3ccccc3)[C@H](c3ccccc3)N1[C@@H]2c1ccccc1OCCO | 0.51 (inactive) | 0.681 | -2.02 | 1.22 (inactive) | 0.443 (inactive) | 0.384 (inactive)
O=C(CS)NCCCCCCNC(=O)[C@@H]1C[C@@H]2C(=O)N[C@@H](Cc3ccccc3)C(=O)N2[C@@H]1c1ccc(O)cc1 | 0.794 (inactive) | 0.811 | -1.02 | -2.14 (inactive) | -0.0496 (inactive) | 0.23 (inactive)
COc1ccc([Si](C)(C)[C@H]2[C@H](CC(=O)N(CCO)Cc3ccccc3)O[C@@]3(C(=O)N(C)c4ccccc43)[C@@H]2C)cc1 | 0.0642 (inactive) | 0.369 | -0.134 | -6.95 (inactive) | -0.217 (inactive) | -0.251 (inactive)
O=C/C=C/c1ccc(/C=C/c2ccccc2)cc1 | -0.837 (inactive) | -0.443 | 3.9 | 0.0626 (inactive) | 0.144 (inactive) | 0.848 (inactive)
COc1ccc(-c2cc3c(c(-c4ccccc4)n2)[Si](C(C)C)(C(C)C)O[C@H]3c2ccccc2)cn1 | 0.64 (inactive) | 0.559 | -2.91 | -2.23 (inactive) | -0.317 (inactive) | -0.344 (inactive)

Compound | composite z-score [1] | composite z-score (XIP peptide (Xip251-270)) | z-score [2] | z-score [3] | z-score [4] | z-score [5]
COCCOC(=O)N1C(=O)[C@@]2(c3cc(C#CC4(O)CCCCCC4)ccc31)[C@H](C(=O)N1CCCCCCC1)[C@H]1C(=O)O[C@H](c3ccccc3)[C@H](c3ccccc3)N1[C@@H]2c1ccc(O)cc1 | 0.888 (inactive) | 0.683 | -2.19 | 3.51 (inactive) | -0.169 (inactive) | 0.085 (inactive)
CN(C)c1ccc(C(O)C2C=CC3C(=O)NC(=O)C3N2Nc2ccc(Cl)cc2Cl)cc1 (stereo unspecified) | -0.0906 (inactive) | 0.16 | -0.599 | -4.19 (inactive) | -0.0923 (inactive) | 0.0147 (inactive)
CCCNC(=O)[C@@H]1c2ccccc2C(=O)N(C2CCCCC2)[C@H]1c1ccc(CO)cc1 | 0.521 (inactive) | 0.749 | -0.939 | -3.69 (inactive) | 0.108 (inactive) | -0.138 (inactive)
CC(=O)NCCCC[C@@H]1NC(=O)[C@@H]2C[C@H](C(=O)NCCCCCCN(C)C)[C@H](c3ccc(O)cc3)N2C1=O | 1.9 (inactive) | 0.852 | -0.289 | -0.0113 (inactive) | 0.313 (inactive) | 0.54 (inactive)
COc1ccc([Si](C)(C)[C@@H]2[C@@H](CC(=O)N(CCO)Cc3ccccc3)O[C@]3(C(=O)N(Cc4cccc(N5CCC5=O)c4)c4ccccc43)[C@H]2C)cc1 | 1.09 (inactive) | 0.756 | -2.5 | -1.54 (inactive) | -0.0556 (inactive) | -0.0513 (inactive)
C/C(=N\O)C(=O)NCCCCCNC(=O)OCc1ccccc1 | 0.759 (inactive) | 0.58 | 0.574 | -0.408 (inactive) | -0.103 (inactive) | -0.394 (inactive)
O=C1c2ccccc2[C@](Cc2ccccc2I)(C(=O)NCc2ccccc2)[C@H](c2ccc(CO)cc2)N1Cc1ccccc1C(F)(F)F | 0.696 (inactive) | -1.14 | -0.794 | -1.29 (inactive) | -0.361 (inactive) | -0.331 (inactive)
O=C1NC(=O)C2C1C=CC(C(O)C=Cc1ccc([N+](=O)[O-])cc1)N2Nc1ccccn1 (stereo unspecified) | 0.433 (inactive) | 0.792 | -0.304 | -1.88 (inactive) | -0.746 (inactive) | -0.987 (inactive)
COC(=O)[C@@]1(Cc2ccccc2)[C@H]2c3cc(C(=O)N4CCCC4)n(CCN4CNCC4=O)c3C[C@H]2CN1C(=O)c1ccccc1 | 1.12 (inactive) | -0.127 | -1.12 | -5.22 (inactive) | 0.421 (inactive) | 0.912 (inactive)
N#Cc1ccc(NN2C(C(O)CCc3ccccc3)C=CC3C(=O)N(c4ccccc4)C(=O)C32)cc1 (stereo unspecified) | 1.15 (inactive) | -0.279 | 0.484 | -4.3 (inactive) | -0.13 (inactive) | -0.424 (inactive)
C=CC[C@]1(C(=O)OC)N=C(c2ccc(OCCCO)cc2)O[C@H]1c1ccccc1CN=[N+]=[N-] | -0.127 (inactive) | -0.239 | -2.35 | -1.99 (inactive) | -0.0854 (inactive) | 0.137 (inactive)
C=C(CCCC)/C(=C/C[C@@H](OC(=O)c1ccncc1)c1ccc(CO)o1)c1cnc2ccccc2c1 | 0.518 (inactive) | 0.776 | -0.573 | -4.65 (inactive) | 0.222 (inactive) | -0.125 (inactive)
CCOC(=O)C1=CC[C@@H](c2ccccc2)N(S(=O)(=O)c2ccc(C)cc2)[C@H]1C | 0.214 (inactive) | 0.862 | -1.5 | -2.38 (inactive) | -0.325 (inactive) | -0.586 (inactive)
O=C1C2C=CC(C(O)Cc3ccccc3)N(Nc3ccc([N+](=O)[O-])cc3)C2C(=O)N1c1ccccc1 (stereo unspecified) | 2.76 (inactive) | -0.224 | -0.463 | -5.69 (inactive) | 0.433 (inactive) | -0.541 (inactive)
CC(=O)NCCCC[C@@H]1NC(=O)[C@H]2C[C@@H](C(=O)NCCCCCCN(C)C)[C@@H](c3cccc(OCCO)c3)N2C1=O | 2.96 (inactive) | 0.882 | -0.0473 | -2.84 (inactive) | 0.181 (inactive) | 0.733 (inactive)
